Experimental data as given in PubChem BioAssay AID1159580 (chemical genetic matrix, 2015).
In all, about 5,500 compounds went through this assay and about 2,000 (36%) were called active. Not shown: some 18% with an inconclusive outcome. Cut-off read from the data, not from the text of the source: active = normalized growth mostly below about 0.91 (no sharp cut-off); inconclusive = no clear call, values can overlap the other calls; inactive = mostly above about 0.92. The list shows a part of the results.

Assay: chemical genetic growth profiling, strain panel (AID 1159580);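 note: tested at 20 µM; growth read once vehicle control cultures reached saturation at 30 °C; 1 = growth at the plate median or of vehicle wells; lower values mean less growth of the strain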
Details: S. cerevisiae deletion strains, growth OD

Measured: normalized growth

CC(C)CCCC(C)C1CCC2C3CCC4CC(=O)CCC4(C)C3CCC12C (stereo not drawn)
inactive: locus YAL013W, strain DEP1, active compounds read low 1.01 | locus YBR021W, strain FUR4, active compounds read low 1.02 | locus YBR229C, strain ROT2, active compounds read low 1 | locus YCL029C, strain bik1, active compounds read low 1.02 | locus YDL035C, strain GPR1, active compounds read low 1.06 | locus YDL074C, strain BRE1, active compounds read low 1.07 | locus YDL101C, strain DUN1, active compounds read low 1.02 | locus YDL134C, strain PPH21, active compounds read low 1.03 | locus YDL185W, strain tfp1, active compounds read low 1.01 | locus YDL192W, strain arf1, active compounds read low 1.05 | locus YDR101C, strain arx1, active compounds read low 1.02 | locus YDR150W, strain NUM1, active compounds read low 1 | locus YDR162C, strain NBP2, active compounds read low 1.05 | locus YDR318W, strain mcm21, active compounds read low 1.01 | locus YDR388W, active compounds read low 1.02 | locus YDR502C, strain sam2, active compounds read low 1.01 | locus YEL061C, strain CIN8, active compounds read low 1.02 | locus YER110C, active compounds read low 1.02 | locus YER155C, strain BEM2, active compounds read low 1 | locus YER167W, strain BCK2, active compounds read low 1 | locus YGL078C, strain dbp3, active compounds read low 1.02 | locus YGL086W, strain mad1, active compounds read low 1.02 | locus YGL248W, strain PDE1, active compounds read low 1.04 | locus YGR078C, strain PAC10, active compounds read low 1.03 | locus YGR135W, strain pre9, active compounds read low 1.03 | locus YGR252W, strain gcn5, active compounds read low 1 | locus YHR030C, strain SLT2, active compounds read low 1.02 | locus YHR079C, strain IRE1 (second series), active compounds read low 1 | locus YHR094C, strain hxt1, active compounds read low 1.04 | locus YHR129C, strain ARP1, active compounds read low 1.02 | locus YHR200W, strain rpn10, active compounds read low 1.01 | locus YIL066C, strain RNR3, active compounds read low 1.05 | locus YIL073C, strain SPO22, active compounds read low 1.11 | locus YIL125W, strain kgd1, active compounds read low 1.01 | locus YIR030C, strain dcg1, active compounds read low 1.02 | locus YJL095W, strain BCK1, active compounds read low 1.06 | locus YJL134W, strain LCB3, active compounds read low 1.01 | locus YJL168C, strain set2, active compounds read low 1.01 | locus YJL187C, strain SWE1 (second series), active compounds read low 1.03 | locus YJR043C, strain POL32, active compounds read low 1.02 | locus YJR075W, strain HOC1, active compounds read low 1.03 | locus YKL009W, strain mrt4, active compounds read low 1.06 | locus YKL068W, active compounds read low 1.01 | locus YKL085W, strain MDH1 (second series), active compounds read low 1.02 | locus YKL085W, strain MDH1, active compounds read low 1.02 | locus YKL190W, strain CNB1, active compounds read low 1 | locus YKR001C, strain vps1, active compounds read low 1.09 | locus YLR039C, strain RIC1, active compounds read low 1.08 | locus YLR058C, strain SHM2, active compounds read low 1.03 | locus YLR102C, strain apc9, active compounds read low 1.02 | locus YLR262C, strain YPT6, active compounds read low 1.09 | locus YLR268W, strain sec22, active compounds read low 1.06 | locus YLR330W, strain CHS5, active compounds read low 1.02 | locus YLR342W, strain FKS1 (second series), active compounds read low 1.06 | locus YLR371W, strain rom2, active compounds read low 1.01 | locus YLR418C, strain cdc73, active compounds read low 1.05 | locus YML016C, strain PPZ1, active compounds read low 1.02 | locus YML032C, strain rad52, active compounds read low 1.02 | locus YML124C, strain tub3, active compounds read low 1.01 | locus YMR078C, strain ctf18, active compounds read low 1.01 | locus YMR223W, strain ubp8, active compounds read low 1.04 | locus YMR263W, strain SAP30, active compounds read low 1.02 | locus YMR307W, strain GAS1, active compounds read low 1.19 | locus YNL067W, strain RPL9B, active compounds read low 1.02 | locus YNL128W, strain TEP1, active compounds read low 1.06 | locus YNL153C, strain GIM3, active compounds read low 1.03 | locus YNL233W, strain BNI4, active compounds read low 1 | locus YNL250W, strain rad50, active compounds read low 1.02 | locus YNL271C, strain bni1, active compounds read low 1.01 | locus YNL298W, strain CLA4, active compounds read low 1.01 | locus YNL307C, strain MCK1, active compounds read low 1.01 | locus YNL322C, strain KRE1, active compounds read low 1.01 | locus YNR052C, strain pop2, active compounds read low 1.01 | locus YOL012C, strain htz1 1.43 | locus YOL147C, strain pex11, active compounds read low 1.01 | locus YOR061W, strain CKA2, active compounds read low 1.04 | locus YOR069W, strain VPS5, active compounds read low 1.01 | locus YOR136W, strain idh2, active compounds read low 1.02 | locus YOR144C, strain elg1, active compounds read low 1.01 | locus YOR184W, strain ser1, active compounds read low 1.07 | locus YOR316C, strain cot1, active compounds read low 1.02 | locus YPL055C, strain LGE1, active compounds read low 1.03 | locus YPL241C, strain CIN2, active compounds read low 1.01 | locus YPR119W, strain clb2, active compounds read low 1.01 | locus YPR141C, strain kar3, active compounds read low 1.02 | locus YPR163C, strain tif3, active compounds read low 1.03 | locus YPR167C, strain met16, active compounds read low 1.02 | strain wtn01, active compounds read low 1.04
